{"source": "the supplement of paper PMC12669032", "key": {"Roseburia intestinalis": {"test_system": "Roseburia intestinalis", "assay": "growth AUC relative to DMSO control (median of replicates) (fraction); higher = more growth (less inhibition), active = hit call of the paper", "details": "20 µM; 24 h;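 active = AUC reduced over 20% with Padj below 0.05 in at least 2 of 3 replicates; inactive = otherwise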", "procedure,_shortened": "(§1)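 For each compound at 20 µM (1% DMSO), gut bacterial monocultures seeded at OD600 0.05 grew anaerobically in mGAM at 37 °C in round-bottom 96-well plates. Hourly OD600 readings over 24 h gave growth curves whose minimum OD was set to 0. Area under these curves was normalised to the plate median of solvent-only wells, or to row and column medians on the industrial chemical plate. Values are medians of three biological replicates grown on separate days.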"}, "Streptococcus salivarius": {"test_system": "Streptococcus salivarius", "assay": "growth AUC relative to DMSO control (median of replicates) (fraction); higher = more growth (less inhibition), active = hit call of the paper", "details": "20 µM; 24 h", "procedure,_shortened": "as §1"}}, "data": [{"smiles": "CNC(=O)CSP(=O)(OC)OC", "values": [{"measurement": "growth AUC", "setting": "Roseburia intestinalis", "result": "1.02 (inactive)"}, {"measurement": "growth AUC", "setting": "Streptococcus salivarius", "result": "1.01 (inactive)"}]}, {"smiles": "Cc1ccccc1CO[C@@H]1C[C@@]2(C(C)C)CC[C@]1(C)O2", "note": "(mixture of isomers)", "values": [{"measurement": "growth AUC", "setting": "Roseburia intestinalis", "result": "0.978 (inactive)"}, {"measurement": "growth AUC", "setting": "Streptococcus salivarius", "result": "0.97 (inactive)"}]}, {"smiles": "COS(=O)(=O)[O-].Cn1c(-c2ccccc2)cc(-c2ccccc2)[n+]1C", "values": [{"measurement": "growth AUC", "setting": "Roseburia intestinalis", "result": "0.948 (inactive)"}, {"measurement": "growth AUC", "setting": "Streptococcus salivarius", "result": "0.97 (inactive)"}]}, {"smiles": "CCC1(C(=O)NC(C)c2ccc(Cl)cc2)C(C)C1(Cl)Cl", "note": "(stereo unspecified)", "values": [{"measurement": "growth AUC", "setting": "Roseburia intestinalis", "result": "0.888 (inactive)"}, {"measurement": "growth AUC", "setting": "Streptococcus salivarius", "result": "0.97 (inactive)"}]}, {"smiles": "O=c1oc2ccccc2c(O)c1C1CCCc2ccccc21", "note": "(stereo unspecified)", "values": [{"measurement": "growth AUC", "setting": "Roseburia intestinalis", "result": "1 (inactive)"}, {"measurement": "growth AUC", "setting": "Streptococcus salivarius", "result": "1.01 (inactive)"}]}, {"smiles": "COP(=S)(OC)Oc1ccc(Sc2ccc(OP(=S)(OC)OC)cc2)cc1", "values": [{"measurement": "growth AUC", "setting": "Roseburia intestinalis", "result": "1.03 (inactive)"}, {"measurement": "growth AUC", "setting": "Streptococcus salivarius", "result": "1.01 (inactive)"}]}, {"smiles": "CC(C)N(Cc1ccccc1)C(=O)C(C)(C)C", "values": [{"measurement": "growth AUC", "setting": "Roseburia intestinalis", "result": "0.898 (inactive)"}, {"measurement": "growth AUC", "setting": "Streptococcus salivarius", "result": "0.961 (inactive)"}]}, {"smiles": "CCO/N=C(\\CC)C1=C(O)CC(c2c(C)cc(C)cc2C)CC1=O", "note": "(stereo unspecified)", "values": [{"measurement": "growth AUC", "setting": "Roseburia intestinalis", "result": "0.945 (inactive)"}, {"measurement": "growth AUC", "setting": "Streptococcus salivarius", "result": "0.967 (inactive)"}]}, {"smiles": "O=C1CCc2cccc3c2N1CC3", "values": [{"measurement": "growth AUC", "setting": "Roseburia intestinalis", "result": "0.989 (inactive)"}, {"measurement": "growth AUC", "setting": "Streptococcus salivarius", "result": "0.941 (inactive)"}]}, {"smiles": "Nc1ncn[nH]1", "values": [{"measurement": "growth AUC", "setting": "Roseburia intestinalis", "result": "0.985 (inactive)"}, {"measurement": "growth AUC", "setting": "Streptococcus salivarius", "result": "0.997 (inactive)"}]}, {"smiles": "CNC(=O)N(C)c1nc2ccccc2s1", "values": [{"measurement": "growth AUC", "setting": "Roseburia intestinalis", "result": "0.989 (inactive)"}, {"measurement": "growth AUC", "setting": "Streptococcus salivarius", "result": "1 (inactive)"}]}, {"smiles": "COP(=S)(OC)Oc1c(Cl)cc(C)cc1Cl", "values": [{"measurement": "growth AUC", "setting": "Roseburia intestinalis", "result": "0.912 (inactive)"}, {"measurement": "growth AUC", "setting": "Streptococcus salivarius", "result": "0.972 (inactive)"}]}, {"smiles": "CCOc1nc(NC)nc(NC(=O)NS(=O)(=O)c2ccccc2C(=O)OC)n1", "values": [{"measurement": "growth AUC", "setting": "Roseburia intestinalis", "result": "0.992 (inactive)"}, {"measurement": "growth AUC", "setting": "Streptococcus salivarius", "result": "1.03 (inactive)"}]}, {"smiles": "CC1(C)CN=C(NN=C(/C=C/c2ccc(C(F)(F)F)cc2)/C=C/c2ccc(C(F)(F)F)cc2)NC1", "values": [{"measurement": "growth AUC", "setting": "Roseburia intestinalis", "result": "0.391 (active)"}, {"measurement": "growth AUC", "setting": "Streptococcus salivarius", "result": "1.1 (inactive)"}]}, {"smiles": "O=C(O)C(F)(F)C(F)(F)C(F)(F)C(F)(F)C(F)(F)C(F)(F)F", "values": [{"measurement": "growth AUC", "setting": "Roseburia intestinalis", "result": "1.03 (inactive)"}, {"measurement": "growth AUC", "setting": "Streptococcus salivarius", "result": "1.02 (inactive)"}]}, {"smiles": "Cc1cc(C(F)(C(F)(F)F)C(F)(F)F)ccc1NC(=O)c1cccc(I)c1C(=O)NC(C)(C)CS(C)(=O)=O", "values": [{"measurement": "growth AUC", "setting": "Roseburia intestinalis", "result": "1.67 (inactive)"}, {"measurement": "growth AUC", "setting": "Streptococcus salivarius", "result": "0.919 (inactive)"}]}, {"smiles": "O=C(NC(=O)c1c(F)cccc1F)Nc1ccc(Cl)cc1", "values": [{"measurement": "growth AUC", "setting": "Roseburia intestinalis", "result": "0.983 (inactive)"}, {"measurement": "growth AUC", "setting": "Streptococcus salivarius", "result": "0.992 (inactive)"}]}, {"smiles": "c1cc2ccc3cccc4ccc(c1)c2c34", "values": [{"measurement": "growth AUC", "setting": "Roseburia intestinalis", "result": "0.977 (inactive)"}, {"measurement": "growth AUC", "setting": "Streptococcus salivarius", "result": "0.927 (inactive)"}]}, {"smiles": "CCN(CC)C(=O)C(C)Oc1cccc2ccccc12", "note": "(stereo unspecified)", "values": [{"measurement": "growth AUC", "setting": "Roseburia intestinalis", "result": "1.08 (inactive)"}, {"measurement": "growth AUC", "setting": "Streptococcus salivarius", "result": "0.959 (inactive)"}]}, {"smiles": "CC1(C)C(C=C(Cl)Cl)C1C(=O)OCc1cccc(Oc2ccccc2)c1", "note": "(mixture of isomers)", "values": [{"measurement": "growth AUC", "setting": "Roseburia intestinalis", "result": "0.921 (inactive)"}, {"measurement": "growth AUC", "setting": "Streptococcus salivarius", "result": "0.979 (inactive)"}]}, {"smiles": "CCCCOCN(C(=O)CCl)c1c(CC)cccc1CC", "values": [{"measurement": "growth AUC", "setting": "Roseburia intestinalis", "result": "0.97 (inactive)"}, {"measurement": "growth AUC", "setting": "Streptococcus salivarius", "result": "0.915 (inactive)"}]}, {"smiles": "Cc1cc(Cl)ccc1OCC(=O)O", "values": [{"measurement": "growth AUC", "setting": "Roseburia intestinalis", "result": "1.02 (inactive)"}, {"measurement": "growth AUC", "setting": "Streptococcus salivarius", "result": "0.983 (inactive)"}]}, {"smiles": "CNC(=O)ON=C(CS(C)=O)C(C)(C)C", "note": "(stereo unspecified)", "values": [{"measurement": "growth AUC", "setting": "Roseburia intestinalis", "result": "0.974 (inactive)"}, {"measurement": "growth AUC", "setting": "Streptococcus salivarius", "result": "0.989 (inactive)"}]}, {"smiles": "CCCN(CCOc1c(Cl)cc(Cl)cc1Cl)C(=O)n1ccnc1", "values": [{"measurement": "growth AUC", "setting": "Roseburia intestinalis", "result": "0.8 (inactive)"}, {"measurement": "growth AUC", "setting": "Streptococcus salivarius", "result": "0.984 (inactive)"}]}, {"smiles": "O=C(Nc1ccccc1)Nc1cnns1", "values": [{"measurement": "growth AUC", "setting": "Roseburia intestinalis", "result": "0.918 (inactive)"}, {"measurement": "growth AUC", "setting": "Streptococcus salivarius", "result": "0.891 (inactive)"}]}, {"smiles": "CC1(C)C(C(=O)OC(C#N)c2cccc(Oc3ccccc3)c2)C1(C)C", "note": "(stereo unspecified)", "values": [{"measurement": "growth AUC", "setting": "Roseburia intestinalis", "result": "0.929 (inactive)"}, {"measurement": "growth AUC", "setting": "Streptococcus salivarius", "result": "0.957 (inactive)"}]}, {"smiles": "CCN(CC)C(=O)SCc1ccc(Cl)cc1", "values": [{"measurement": "growth AUC", "setting": "Roseburia intestinalis", "result": "0.983 (inactive)"}, {"measurement": "growth AUC", "setting": "Streptococcus salivarius", "result": "0.986 (inactive)"}]}, {"smiles": "Nc1nc(N)nc(Cl)n1", "values": [{"measurement": "growth AUC", "setting": "Roseburia intestinalis", "result": "1.05 (inactive)"}, {"measurement": "growth AUC", "setting": "Streptococcus salivarius", "result": "1.03 (inactive)"}]}, {"smiles": "COP(=O)(NC(C)=O)SC", "note": "(stereo unspecified)", "values": [{"measurement": "growth AUC", "setting": "Roseburia intestinalis", "result": "1.01 (inactive)"}, {"measurement": "growth AUC", "setting": "Streptococcus salivarius", "result": "1.01 (inactive)"}]}, {"smiles": "ClC1=C(Cl)[C@]2(Cl)[C@@H]3[C@H]4C[C@H]([C@@H]5O[C@H]45)[C@@H]3[C@@]1(Cl)C2(Cl)Cl", "values": [{"measurement": "growth AUC", "setting": "Roseburia intestinalis", "result": "0.909 (inactive)"}, {"measurement": "growth AUC", "setting": "Streptococcus salivarius", "result": "0.963 (inactive)"}]}, {"smiles": "CCOP(=O)(NC(C)C)Oc1ccc(S(C)=O)c(C)c1", "note": "(stereo unspecified)", "values": [{"measurement": "growth AUC", "setting": "Roseburia intestinalis", "result": "1.05 (inactive)"}, {"measurement": "growth AUC", "setting": "Streptococcus salivarius", "result": "1.05 (inactive)"}]}, {"smiles": "COC(=O)NCc1cc(/C(C)=N/OCc2cccc(C)n2)ccc1Cl", "values": [{"measurement": "growth AUC", "setting": "Roseburia intestinalis", "result": "0.957 (inactive)"}, {"measurement": "growth AUC", "setting": "Streptococcus salivarius", "result": "1.01 (inactive)"}]}, {"smiles": "Cc1ccc(N(SC(F)(Cl)Cl)S(=O)(=O)N(C)C)cc1", "values": [{"measurement": "growth AUC", "setting": "Roseburia intestinalis", "result": "1.01 (inactive)"}, {"measurement": "growth AUC", "setting": "Streptococcus salivarius", "result": "1.01 (inactive)"}]}, {"smiles": "O=C(Nc1ccccc1)c1ccccc1I", "values": [{"measurement": "growth AUC", "setting": "Roseburia intestinalis", "result": "1 (inactive)"}, {"measurement": "growth AUC", "setting": "Streptococcus salivarius", "result": "1.03 (inactive)"}]}, {"smiles": "Cc1ccccc1C(=O)Nc1cccc(OC(C)C)c1", "values": [{"measurement": "growth AUC", "setting": "Roseburia intestinalis", "result": "1.01 (inactive)"}, {"measurement": "growth AUC", "setting": "Streptococcus salivarius", "result": "0.988 (inactive)"}]}, {"smiles": "CC(C)OP(=O)(OC(C)C)SCc1ccccc1", "values": [{"measurement": "growth AUC", "setting": "Roseburia intestinalis", "result": "0.951 (inactive)"}, {"measurement": "growth AUC", "setting": "Streptococcus salivarius", "result": "1 (inactive)"}]}, {"smiles": "CCOC(=O)N(C)C(=O)CSP(=S)(OCC)OCC", "values": [{"measurement": "growth AUC", "setting": "Roseburia intestinalis", "result": "1.03 (inactive)"}, {"measurement": "growth AUC", "setting": "Streptococcus salivarius", "result": "1 (inactive)"}]}, {"smiles": "CC(C)(C)C(O)C(Oc1ccc(Cl)cc1)n1cncn1", "note": "(stereo unspecified)", "values": [{"measurement": "growth AUC", "setting": "Roseburia intestinalis", "result": "1.03 (inactive)"}, {"measurement": "growth AUC", "setting": "Streptococcus salivarius", "result": "1.03 (inactive)"}]}, {"smiles": "C=C(C)[C@H]1Cc2c(ccc3c2O[C@@H]2COc4cc(OC)c(OC)cc4[C@@H]2C3=O)O1", "values": [{"measurement": "growth AUC", "setting": "Roseburia intestinalis", "result": "0.935 (inactive)"}, {"measurement": "growth AUC", "setting": "Streptococcus salivarius", "result": "1.02 (inactive)"}]}, {"smiles": "COP(=S)(OC)Oc1ccc(SC)c(C)c1", "values": [{"measurement": "growth AUC", "setting": "Roseburia intestinalis", "result": "1.03 (inactive)"}, {"measurement": "growth AUC", "setting": "Streptococcus salivarius", "result": "0.965 (inactive)"}]}, {"smiles": "Cn1cc(-c2ccccc2)c(=O)c(-c2cccc(C(F)(F)F)c2)c1", "values": [{"measurement": "growth AUC", "setting": "Roseburia intestinalis", "result": "1.04 (inactive)"}, {"measurement": "growth AUC", "setting": "Streptococcus salivarius", "result": "0.986 (inactive)"}]}, {"smiles": "C[N+]1(C)CCCCC1.[Cl-]", "values": [{"measurement": "growth AUC", "setting": "Roseburia intestinalis", "result": "0.975 (inactive)"}, {"measurement": "growth AUC", "setting": "Streptococcus salivarius", "result": "0.99 (inactive)"}]}, {"smiles": "O=C(Nc1ccccc1)Nc1ccnc(Cl)c1", "values": [{"measurement": "growth AUC", "setting": "Roseburia intestinalis", "result": "0.896 (inactive)"}, {"measurement": "growth AUC", "setting": "Streptococcus salivarius", "result": "0.844 (inactive)"}]}]}
